The record followed here is PubChem BioAssay (NCI).

Structures are written as SMILES. This is part of a sample that, as a whole, favours compounds with a hit. Of some 83,000 tested, about 20% had one in any assay.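 Method: cells in 96-well plates; compound added at one concentration; 48 h incubation; percent growth measured; values under 10 scored active.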 Unmarked numbers belong to inactive results.

In this assay the test system is MDA-MB-468 breast. The assay can be described thus: NCI-60 one-dose screen, 48 h (100 = growth as untreated, 0 = no growth, -100 = all killed). Particulars: 10 µM unless noted.
With `Fc1ccc2nc(-c3ccc(-c4noc(-c5ccc(Cl)cc5)n4)cc3)[nH]c2c1`, the growth is 110%.
To `O=c1c2cc(-c3ccccc3)sc2nc2sc(-c3ccccc3)nn12` belongs 101%.
On to `COc1cc(/C=N/NC(=S)NNC(=S)NC2CCCCC2)cc(OC)c1OC`, for which the growth is 94.2%.
